# The campaign covered roughly 1,200 compounds. About 110 (9.2%) were called active. Inconclusive results (about 8%) are left out.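 How the source made its calls: active means pathway reporter half-maximal dose under half the control reporter's, or control reporter unaffected while pathway reporter is inhibited; inconclusive means either signal flat at 30 to 70% inhibition or poorly fitted; inactive means the rest.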 These entries were drawn from the full list. Entries with a potency or affinity are not part of this list.
# Assay: LMP1 TES1 pathway selectivity over dsRED control – imaging, HEK293T, dual-color eGFP/dsRED, cherry-picks, selectivity assay for LMP1 NF-kB inhibitor project, dose response (AID 588398);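 further: 0% = median of neutral control wells and -100% = median of MG132 positive control wells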
# Settings: 48 h; HEK293T Tet-On dsRED counter-screen channel, at 19.5 µM (top of the series); activity change, negative = inhibition: at the top concentration
row,Structure (SMILES),"activity change, negative = inhibition"
1,CCOC(=O)C1=C(C)N(C)C(=O)NC1c1ccccc1OC (stereo not given),14.8% (inactive)
2,O=C(Nc1cc(S(=O)(=O)N2CCOCC2)ccc1Cl)c1ccncc1,8.81% (inactive)
3,O=C1C2CCCN2c2ccc(S(=O)(=O)N3CCOCC3)cc2N1Cc1ccccc1F (stereo not given),-10.2% (inactive)
4,CCn1nc(C(=O)Nc2nc(-c3ccccn3)cs2)c2ccccc2c1=O,13.2% (inactive)
5,COc1ccc(C2CC(C(F)(F)F)n3ncc(C(=O)NCc4cccnc4)c3N2)cc1OC (stereo not given),3.54% (inactive)
6,C=CCN=C1NN=C(c2cc(C)n(CCOC)c2C)CS1,5.31% (inactive)
7,Cc1cccc(C)c1NC(=O)CN(C)CC(=O)Nc1ccccc1Oc1ccccc1,13.9% (inactive)
8,Cc1sc2nc(SCC(=O)OC(C)C)n(C)c(=O)c2c1C,25.6% (inactive)
9,O=C(c1ccc(Cl)cc1)N1CCN(CCOc2ccccc2)CC1,8.86% (inactive)
10,Cc1cccc(Cn2cc(SCC(=O)Nc3nccs3)c3ccccc32)c1,20.8% (inactive)
11,O=C(CSc1nc2ccccc2c(=O)n1CCCN1CCOCC1)Nc1ccc(Br)cc1,0.76% (inactive)
12,O=C(Cn1cc(CNC(=O)C2CCCCC2)nn1)Nc1cc(C(F)(F)F)ccc1Cl,-3.45% (inactive)
13,COc1ccc(NC(=O)c2cc3ccccc3oc2=O)cc1,2.5% (inactive)
14,COc1ccc(C(=O)Nc2cccc(C(=O)N/N=C/c3ccc(OC)cc3OC)c2)cc1,11.3% (inactive)
15,COc1cc(NC(=S)N2CCN(CCO)CC2)cc(OC)c1,-3.32% (inactive)
16,CCCc1nc(SCC(=O)NCc2ccco2)c2c(=O)n(C)c(=O)n(C)c2n1,-8.24% (inactive)
17,Oc1c(N=NC(=S)Nc2ccccc2F)c2ccccc2n1Cc1ccccc1F,78.1% (inactive)
18,O=C1C=Cc2cccc3ccc(O)c1c23,-25.7% (inactive)
19,COc1ccc(OC)c(CCNC(=O)CCn2nc(C)c3c(C)n(-c4ccccc4)nc3c2=O)c1,33% (inactive)
20,COc1cc(/C=C2/SC(=S)N(Cc3ccccc3)C2=O)ccc1OCC(=O)O,3.87% (inactive)
21,O=C(O)CN1C(=O)/C(=C\c2ccccc2OCc2ccc(Cl)cc2Cl)SC1=S,21% (inactive)
22,Cc1ccc(C2=C/C(=C\c3cccnc3)C(=O)O2)cc1,-0.215% (inactive)

row,Structure (SMILES),"activity change, negative = inhibition"
1,CC1S/C(=C(\C#N)C(=O)NCc2ccco2)N(Cc2ccco2)C1=O (stereo not given),11.3% (inactive)
2,CCc1ccc(/C=C2\SC(=S)N(CCCC(=O)NC3=NCCS3)C2=O)cc1,3.24% (inactive)
3,O=C(CCCN1C(=O)/C(=C/c2ccccc2Cl)SC1=S)NNC(=O)c1ccccc1Cl,7.28% (inactive)
4,CCCC(C)NC(C)C(=O)NC1CCCC1 (stereo not given),-5.26% (inactive)
5,COc1ccc(C(=O)Nn2c(SCC(=O)NCc3ccco3)nc3ccccc3c2=O)cc1,11.7% (inactive)
6,O=C(Nc1ccc(Br)cc1)C1CC(O)CN1C(=O)OCc1ccccc1 (stereo not given),-3.55% (inactive)
7,CCOc1ccc(NC(=O)CCc2nnc3ccc(N4CCC5(CC4)OCCO5)nn23)cc1,13.6% (inactive)
8,COc1ccc(N2CCN(c3ncnc4c3[nH]c3ccccc34)CC2)cc1,5.9% (inactive)
9,CC1(C)CN(Cc2ccccc2)C(=O)[C@H]1CC(=O)Nc1ccccc1,5.59% (inactive)
10,CC(=O)c1ccccc1OCC(=O)Nc1cccc(S(=O)(=O)N2CCCC2)c1,2.44% (inactive)
11,Cc1ccc(C(=O)Nc2cccc(C(F)(F)F)c2)cc1Nc1ncnc2nc[nH]c12,-99.5% (inactive)
12,CC(=O)Nc1ccc(C=NNc2nnc(NN=Cc3ccc(NC(C)=O)cc3)c3ccccc23)cc1,9.1% (inactive)
13,Cc1ccnc(NC(=O)c2cccc(NC(=O)c3ccc(Cl)c(Cl)c3)c2)c1,20.3% (inactive)
14,COc1ccc(NC(=O)COC(=O)/C=C/c2ccc(OC)c(S(=O)(=O)N3CCOCC3)c2)cc1,10.3% (inactive)
15,COc1ccc(C=C2CS(=O)(=O)CC(=Cc3ccc(OC)cc3)C2=O)cc1,-98.7% (inactive)
16,COC(=O)[C@@]1(Cc2ccccc2)[C@H]2C(=O)N(Cc3ccccc3)C(=O)[C@H]2[C@H]2CN=C(SCc3ccc(Cl)cc3)N21,-98.9% (inactive)
17,CCOc1ccc(NC(=S)N=Nc2c(O)[nH]c3ccccc23)cc1,53.1% (inactive)
18,CC(NC(=O)CNC(=O)OCc1ccccc1)C(=O)N1CC(O)CC1C(=O)OCc1ccccc1 (stereo not given),0.54% (inactive)
19,CCN1CCN(Cc2ccc(NC(=O)c3ccc(C)c(NC(=O)c4cccc5[nH]ccc45)c3)cc2C(F)(F)F)CC1,-39.3% (inactive)
20,Cc1ccc(C)c(Cn2c(O)c(N=NC(=S)Nc3ccccc3F)c3ccccc32)c1,-7.63% (inactive)
21,COc1cc(OC)cc(-c2cc3nc(C)c(CCC(=O)O)c(C)n3n2)c1,2.12% (inactive)
22,O=C(C[n+]1ccccc1)N/N=C/c1ccc(O)cc1,-1.14% (inactive)

row,Structure (SMILES),"activity change, negative = inhibition"
1,C#CCN(C[C@@H]1[C@@H](OC(=O)NCc2ccccc2F)[C@@H](OC(=O)NCc2ccccc2F)Cn2c(=O)ccc(=O)n21)S(=O)(=O)c1ccc(C)cc1,-99% (inactive)
2,Cc1ccnc(NC(=O)c2ccc(OCC3CCCO3)cc2)c1 (stereo not given),30.4% (inactive)
3,Cc1ccc(-n2c(=O)c3c(c4cc(C)ccc4n3C)n(CC(=O)NCC3CCCO3)c2=O)cc1 (stereo not given),1.42% (inactive)
4,CCOc1ccc(C(=O)NC(=S)N(Cc2ccccc2)Cc2ccccc2)cc1,7.66% (inactive)
5,O=C(Nc1cc(Cl)ccc1Cl)C1Cc2ccccc2O/C1=N\O (stereo not given),-18.5% (inactive)
6,CCOC(=O)c1sc2nc(C)nc(NCc3ccccc3)c2c1C,42.5% (inactive)
7,COc1ccc(CN2C(=O)c3cccnc3C2Nc2cc(Cl)ccc2OC)cc1 (stereo not given),22.8% (inactive)
8,CCC(=O)NC(c1ccc(C)cc1)c1cc(Cl)c2cccnc2c1O (stereo not given),0.319% (inactive)
9,CC(=O)NC(c1ccc(Cl)cc1Cl)c1ccc2cccnc2c1O (stereo not given),-95.7% (inactive)
10,CCC(=O)NC(c1cc(Cl)c2cccnc2c1O)C1CC1 (stereo not given),-92.9% (inactive)
11,CN(C)S(=O)(=O)c1ccc(Cl)c(C(=O)NCCNC(=O)c2cc(S(=O)(=O)N(C)C)ccc2Cl)c1,24.3% (inactive)
12,CCNc1nc(CN2CCOCC2)nc2sc3c(c12)CCC3,23.2% (inactive)
13,Cc1nn(-c2ccccc2)c(Cl)c1C(=O)N1CCN(c2ncnc3c2cnn3-c2ccccc2)CC1,-100% (inactive)
14,O=c1nc(N/N=C/C=C/c2ccccc2)cn[nH]1,27.4% (inactive)
15,CN(CCNC(=O)C1CCN(S(=O)(=O)N2CCOCC2)CC1)CCc1ccccc1,-1.32% (inactive)
16,O=C(N/N=C/c1cc2c3c(c1O)CCCN3CCC2)c1ccccc1O,-97.2% (inactive)
17,CCOC(=O)C1CCN(S(=O)(=O)Cc2ccccc2)C1=O (stereo not given),3.01% (inactive)
18,CCOC(=O)CCSc1nc(N2CCOCC2)c2c(c1C#N)CC(C)(C)OC2,28.4% (inactive)
19,COc1ccc(C=NNc2nc3ccccc3s2)cc1,-14.4% (inactive)
20,C(=Cc1nc2ccccc2o1)c1ccc2c(c1)OCO2,16.1% (inactive)
21,c1ccn2cc(-c3ccc4c(c3)OCCO4)nc2c1,23.6% (inactive)
